Bioassay records as filed in PubChem BioAssay.
Cruzain Triton: blocks cruzain activity in presence of Triton detergent | P25779 | purified cruzain, Z-FR-AMC fluorescence, 0.01% Triton | Potency, µM, for inactives: max response, negative = inhibition, actives largely listed as inhibitors | hit rate 0.43% among 200,000 | AID 1478;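 also: plate controls were neutral wells for no effect and buffer without enzyme for full effect; nearly all actives have a fitted effect of over 40% in size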
Target sequence (P25779 123-467 limits assumed): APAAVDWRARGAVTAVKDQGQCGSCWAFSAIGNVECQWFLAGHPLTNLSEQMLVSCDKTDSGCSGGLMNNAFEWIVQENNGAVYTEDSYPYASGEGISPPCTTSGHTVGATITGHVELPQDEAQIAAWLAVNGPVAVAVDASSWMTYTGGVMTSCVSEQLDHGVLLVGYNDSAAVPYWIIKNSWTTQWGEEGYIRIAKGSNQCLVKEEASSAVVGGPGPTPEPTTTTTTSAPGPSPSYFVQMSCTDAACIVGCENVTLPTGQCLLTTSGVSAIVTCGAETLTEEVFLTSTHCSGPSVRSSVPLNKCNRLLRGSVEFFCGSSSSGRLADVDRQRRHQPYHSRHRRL
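Detergent-containing run (0.01% Triton X-100) in acetate buffer pH 5.5 with 5 mM DTT: enzyme at 1.5 nM final, 15 min compound preincubation at room temperature, then 2 uM Z-FR-AMC substrate. Activity taken as 60 s fluorescence increase at 360/450 nm.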
NS1 inh: inhibitors of influenza NS1 protein function; Potency, µM (series often up to 46.1 µM), inactives show at the top dose activity, positive = more growth; hit rate 0.4% among 270,000; AID 2326; calls by dose curve; also: actives are rising curves; nearly all actives have a fitted effect of over 50% in size
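OD600 was taken as the measure of yeast growth restored by compound in an NS1-expressing S. cerevisiae strain. Cells had been washed out of glucose medium and diluted 1:100 into galactose -URA medium, pH 6.0.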
Cruzain noTriton: blocks cruzain activity in detergent-free assay | hit rate 2.3% among 200,000 | Potency, µM, for inactives: max response, negative = inhibition, hits mostly inhibitors | P25779 | purified cruzain, Z-FR-AMC fluorescence, no detergent;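 also: plate controls were enzyme without inhibitor for no effect and buffer without enzyme for full effect; nearly all actives have a fitted effect of over 40% in size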
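Detergent-free condition (0.00005% Triton X-100) in acetate buffer pH 5.5 with DTT. 1.5 nM enzyme and compound were pre-mixed 15 min, then 2 uM Z-FR-AMC substrate added; reaction progress from fluorescence change between first and third reads (60 s).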
Active calls of the source: *; ? = inconclusive; . = no result shown. Only a selection was taken, and hits are over-represented in it overall. Unless noted, calls follow the shape of the dose curve; as a rule, active = well fitted curve in the direction sought with a large enough effect; inconclusive = small, poorly fitted or top-dose-only effect, or another doubt; inactive = no such curve, though single readings can be large; an effect the other way counts as inactive or inconclusive. Potency is read from the fitted curve at half-maximal effect.

SMILES	Cruzain Triton	NS1 inh	Cruzain noTriton
NC(=Nc1ccccc1)NC(=O)c1nc(Cl)c(N)nc1N	-12%	-10%	?
Cc1ccc(N/N=C/c2ccc3c(c2)OCCO3)cc1Cl	3%	-7%	20µM*
COc1ccccc1NC(=O)C1=C(C)Nc2ncnn2C1c1ccc[nH]1 (stereo not given)	-5%	.	-3%
CC(C)NS(=O)(=O)c1ccc(OCC(=O)Nc2cccc3ccccc23)cc1	2%	2%	7%
O=C(CN1C(=O)C2(SCC(=O)N2c2ccc(F)c(F)c2)c2ccccc21)Nc1cccc(Cl)c1 (stereo not given)	-6%	.	?
CCCCc1c(O)nc(SCC(=O)Nc2ccc3c(c2)CCC3)[nH]c1=O	-17%	-9%	20µM*
COc1cccc(/C=N/NC(N)=S)c1OCc1cccc(Cl)c1	-24%	19%	5µM*
O=C(Nc1nc(-c2ccccc2)c(C(=O)c2ccccc2)s1)c1ccc(S(=O)(=O)N2CCCC2)cc1	-2%	8%	25µM*
Ic1ccc2c(c1)N(c1ccccc1)c1cc(Nc3ccc4nc5ccc(I)cc5[n+](-c5ccccc5)c4c3)ccc1N2	-2%	5%	3.2µM*
NC(=O)CC[C@H](NC(=O)c1ccc(F)cc1)C(=O)OCC(=O)Nc1c(F)c(F)c(F)c(F)c1F	28µM*	12%	13µM*
Cc1sc(NC(=S)NC(=O)c2ccco2)c(C#N)c1C	.	-4%	.
CC(=O)O[C@H]1CC[C@@]2(C)C(=CC[C@@H]3[C@H]4CC[C@@H]([C@H](C)C(=O)O)[C@]4(C)CC[C@H]32)C1	2%	-15%	-4%
Cc1cccc(-n2c(/C=C/c3ccccc3O)nc3ccccc3c2=O)c1	-6%	.	?
CCC12C(=O)C(CC)(C(c3ccccc3)=C1c1ccccc1)[C@@H]1C(=O)N(c3ccc(C)cc3)C(=O)C12 (stereo not given in full)	-4%	7%	?
COc1ccc(N(Cc2ccccc2)C(=O)c2nc(S(C)(=O)=O)ncc2Cl)cc1	-8%	.	23%
Cc1cccn2c(=O)c(C(=O)N3CCN(c4ccccc4)CC3)cnc12	-5%	.	-13%
Cc1ccc(C(=O)NCC(=O)OCC(=O)c2ccc3c(c2)OCCO3)cc1C	13µM*	-16%	13µM*
COc1ccc(C(=O)N2CCC3(CC2)CN(c2ccccc2)C3)cc1	-5%	.	11%
COc1ccc(N2Cc3cccc(C(=O)Nc4cccc(F)c4)c3C2=O)cc1	-3%	.	11%
O=C(Nc1ccc(Cl)cc1)Nc1ccc2c(c1)OCO2	.	-2%	.
CC1CCCCN1CCCNC(=O)c1ccc2c(c1)sc1nc(-c3ccc(F)cc3)cn12 (stereo not given)	-2%	.	2%
CCC(c1nnnn1Cc1cccs1)N1CCN(c2nc3ccccc3s2)CC1 (stereo not given)	-3%	4%	?
Cc1cc(C)cc(OCCSc2nc(-c3cccs3)nc3cc(=O)[nH]n23)c1	0%	.	6%
CC1(C)OCC(CSC2=C(SCC3COC(C)(C)O3)C(=O)c3ncccc3C2=O)O1 (stereo not given)	16µM*	.	?
CCCN(CC1CC1)c1nc(N)c(C#N)c(CC#N)c1C#N	-6%	1%	-9%
SMILES	Cruzain Triton	NS1 inh	Cruzain noTriton
Cc1cccc(C)c1-n1c(C)cc(/C=N/NC(N)=S)c1C	-16%	-48%	?
O=C(c1cccnc1)N1CCN(c2ccccc2Cl)CC1	.	-12%	.
CCOC(=O)c1ccc(N2C(=O)c3[nH]nc(-c4ccc(C)cc4)c3C2c2ccc(O)cc2)cc1 (stereo not given)	-5%	.	?
O=C1CN(C(=O)COC(=O)CNS(=O)(=O)c2ccccc2)c2ccccc2N1	.	3%	.
O=C(CCCn1c2ccccc2c(=O)c2ccccc21)Nc1cccc(Cl)c1	-4%	.	-11%
Cc1cccc(N2C(=O)CSC23C(=O)N(CC(=O)NCc2ccccc2Cl)c2ccccc23)c1 (stereo not given)	-7%	.	?
CC(C)(C)OC(=O)N1CCC(c2c(C(=O)N3CCN(c4ncccn4)CC3)cnn2-c2ccc(F)cc2)CC1	-1%	.	-6%
CN(Cc1ccccc1)C(=O)c1ccc2c(c1)N(Cc1ccc(Cl)cc1)C(=O)c1ccccc1S2=O (stereo not given)	1%	.	-3%
CCCNC(=O)CCSc1nc(-c2ccc3c(c2)OCO3)cc(C(F)(F)F)n1	-1%	.	-3%
CCc1ccc(OCC(=O)N(Cc2ccc(OC)cc2)C2CCS(=O)(=O)C2)cc1 (stereo not given)	-2%	.	?
COc1ccc(CNC(=O)C2CCN(C(=O)c3ccc(-n4ccc5ccccc54)s3)CC2)cc1	-3%	.	?
CCCOc1ccccc1N/C(=N/c1nc(C)cc(C)n1)NC(=O)Nc1ccc(Cl)cc1	5%	8%	7.9µM*
COc1ccc(OC)c(CNC(=O)C2CCN(S(=O)(=O)N3CCCC3)CC2)c1	2%	-9%	-8%
Cc1ccc(NC(=O)CS(=O)(=O)c2nc(-c3ccc(C)cc3)cn2-c2ccc(C)cc2)cc1	-20%	.	13µM*
COc1cc2c(cc1NC(=O)COC(=O)[C@@H](NS(=O)(=O)c1ccccc1)C(C)C)oc1ccccc12	-2%	-16%	?
COC(=O)c1sc(-c2ccccc2)cc1NC(=O)c1ccc(F)cc1	-3%	-4%	10µM*
CCOC(=O)N1CCC(c2nc3ccccc3[nH]2)CC1	2%	2%	-1%
COc1cccc(Cn2c(=O)cnc3cnc(OC)nc32)c1	-3%	.	-3%
Cc1ccc(C(NC(=O)/C=C\c2ccc3c(c2)OCO3)C(=O)Nc2ccc3c(c2)OCO3)cc1 (stereo not given)	-3%	2%	32µM*
Cc1ccc(OCCCN(C)C)c(Br)c1	2%	-6%	3%
CC(C)(C)C1CCC2(CC1)Nc1cccc3cccc(c13)N2	-6%	8%	25µM*
CN(C)c1ccc(NC(=O)c2sc(SCC(=O)Nc3nccs3)nc2N)cc1	-7%	10%	?
CCc1ccc(NCc2cc3cc4c(cc3n(CC(=O)Nc3cccc(OC)c3)c2=O)OCO4)cc1	-5%	.	25µM*
CCOC(=O)c1c(C)n(S(=O)(=O)c2ccc(C)cc2)c2ccc(NS(=O)(=O)c3ccc(C)cc3)cc12	-2%	.	4µM*
O=C(CNC(=O)c1ccccc1)N/N=C/C=C/c1ccccc1	.	10%	.
Cc1ccc(S(=O)(=O)ON2C(=O)c3ccccc3C2=O)c(C)c1	13µM*	11%	16µM*
CCN(Cc1nc(-c2cccc(C)c2)no1)S(=O)(=O)c1ccc(C)cc1	-5%	.	-3%
CCOc1ccc(N2C(=O)CS(=O)(=O)C23C(=O)N(Cc2cccc(Cl)c2)c2ccccc23)cc1 (stereo not given)	-3%	.	10µM*
CCCCNC(=O)c1ccc2c(c1)ncn2C1CCCC1	4%	-4%	11%
CN(C)S(=O)(=O)c1ccc(C(=O)Nc2nnc(SCc3cccc(F)c3)s2)cc1	-1%	10%	4µM*
